The source of these data is PubChem BioAssay.

The nature of assay [1]: inhibitors of TNFa-induced NFkB p65 translocation, primary screen, imaging, HUVEC, MLSMR starter and 10KST1 sets (AID 438;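 active = inhibition above 20% together with a positive visual image hit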;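 note: compound added about 3h40 before a 20 min TNFalpha stimulation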;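 for inhibition: signal is the nuclear over cytoplasmic p65 intensity ratio per well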). The conditions noted are these: HUVEC TNFa-induced p65 nuclear translocation; cell count: measured here: nuclei count (cytotoxicity indicator), at 2.08 µM; inhibition: at 2 µM, stronger effect = higher value, 0% TNFa-plus-vehicle, 100% no-TNFa wells.
Assay [2] can be described thus: inhibitors of mutant huntingtin aggregation, primary screen, imaging, exon1htt(103Q)mCFP cells, high-content imaging (AID 483;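 active = visual image review flags a hit and inhibition of aggregation exceeds 20%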;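 note: compound exposure lasted 3 days before fixation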;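 for nuclei count: percent of the per-plate median nuclei count of sample wells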). As to conditions: exon1htt(103Q)mCFP cell line, aggregate imaging, at 2 µM; inhibition of aggregation: stronger effect = higher value; nuclei count: measured here: cell count, toxicity.
The nature of assay [3]: inhibitors of E-selectin induction by TNFa, primary screen, imaging, HUVEC, immunofluorescence, MLSMR starter and 10KST1 sets (AID 487;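 active = visually confirmed hit in the image check and inhibition above 20%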;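 for inhibition: signal is fraction of cell area covered by stained E-selectin grains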;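 for nuclei count: 100% = median nuclei count of all wells on the same plate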). The conditions noted are these: HUVEC TNFalpha-induced E-selectin immunofluorescence imaging, at 2 µM; inhibition: stronger effect = higher value; nuclei count: measured here: cell number, toxicity.
Assay [4] has as its target Voltage-gated potassium channel subunit beta-2 (Rattus norvegicus) (UniProt P62483). Description: KvBeta enzyme negative modulators, primary screen, biochemical, NADPH fluorescence (AID 622;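 active = fluorescence slope higher than the sample average by over 3 SD, cut at about -0.22 in these data, passing the limit was not always enough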;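 note: slope of raw intensity against log time taken from 70 to 1610 s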). The conditions noted are these: recombinant KvBeta, 4-cyanobenzaldehyde reduction, at 10 µM, stronger effect = higher value.
The target is the same in assay [5]. Description: KvBeta positive modulators, primary screen, biochemical, NADPH fluorescence (AID 623;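 active = NADPH fluorescence slope more negative than the mean of all samples by about 3 SD, 99.7% confidence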;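 note: fluorescence intensity change per second fitted from 20 to 320 s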). The conditions noted are these: Recombinant KvBeta, NADPH fluorescence decrease slope, 10 min; at 10 µM; stronger effect = lower value.
Assay [6] has as its target Alpha-2C adrenergic receptor (Homo sapiens) (UniProt P18825). As to the kind of experiment: modulators of alpha2C/GIRK thallium flux, primary screen, cell-based, HEK293 alpha2C/GIRK1/2 (AID 624).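 Note: slope of fluorescence ratio to pre-addition baseline per second over 15 to 24 s.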 The conditions noted are these: thallium flux BTC fluorescence, at 10 µM, actives lie on both sides.
The nature of assay [7]: inhibitors of Sendai virus-induced IRF3 signaling, primary screen, TLR/RLR signaling modifier project, cell-based, Sendai virus stimulus, luciferase, 10K MLSCN set (AID 602276;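 active = inhibition at or above 50% at 10 µM; inactive = inhibition below 50%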;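 note: firefly luciferase from ISG56 promoter only with Renilla not read in this screen; 0% = Sendai virus plus DMSO and 100% = medium plus DMSO without virus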). As to conditions: HEK293 RL24 IRF3 luciferase reporter, at 10 µM, stronger effect = higher value. A general note: Reporter assays use an easily measured gene product as a stand-in for the process of interest.

Assay [8] is described as follows: inhibitors of poly I:C-induced TLR3 signaling, primary screen, cell-based, poly I:C stimulus, luciferase, 10K MLSCN set (AID 602277;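 active = inhibition of the reporter signal at or above 50%; inactive = inhibition below 50%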). The conditions noted are these: HEK293-TLR3 RL24 IRF3 luciferase reporter, at 10 µM, stronger effect = higher value.

Calls of active or inactive are those of the source.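 Rule for the calls, unless noted: active = fluorescence slope after compound addition differing from the mean of all screened samples at 99.7% confidence, in either direction; inactive = the rest.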

In general, inhibition refers to the relative decrease from the control value, in per cent.

Sequence of Alpha-2C adrenergic receptor (Homo sapiens) (P18825 whole entry, looked up): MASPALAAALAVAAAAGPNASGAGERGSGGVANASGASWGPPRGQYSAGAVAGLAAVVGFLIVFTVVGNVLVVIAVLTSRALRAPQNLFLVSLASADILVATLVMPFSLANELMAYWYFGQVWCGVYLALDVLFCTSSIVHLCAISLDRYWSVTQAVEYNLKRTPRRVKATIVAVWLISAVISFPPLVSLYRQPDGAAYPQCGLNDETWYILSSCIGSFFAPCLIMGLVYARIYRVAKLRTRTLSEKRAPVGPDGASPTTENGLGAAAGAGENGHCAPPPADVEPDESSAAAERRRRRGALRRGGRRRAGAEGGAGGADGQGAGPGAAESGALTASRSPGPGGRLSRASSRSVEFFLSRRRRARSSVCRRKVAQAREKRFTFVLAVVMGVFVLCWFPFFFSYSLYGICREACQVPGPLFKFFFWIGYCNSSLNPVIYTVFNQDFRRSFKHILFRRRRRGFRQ
Sequence of Voltage-gated potassium channel subunit beta-2 (Rattus norvegicus) (P62483 whole entry, looked up): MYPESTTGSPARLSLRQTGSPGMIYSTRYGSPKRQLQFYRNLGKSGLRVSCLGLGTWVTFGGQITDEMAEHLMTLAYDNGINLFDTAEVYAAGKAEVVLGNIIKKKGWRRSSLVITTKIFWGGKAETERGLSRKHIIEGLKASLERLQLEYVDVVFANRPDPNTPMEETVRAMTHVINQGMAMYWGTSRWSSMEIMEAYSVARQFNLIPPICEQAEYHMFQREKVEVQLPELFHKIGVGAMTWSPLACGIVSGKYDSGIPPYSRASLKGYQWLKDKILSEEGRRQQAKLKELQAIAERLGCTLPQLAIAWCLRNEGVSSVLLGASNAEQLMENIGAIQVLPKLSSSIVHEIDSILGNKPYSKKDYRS

Take `COc1ccc2cc(C#N)c(SCC(=O)N3CCCC3)nc2c1`: the cell count in assay [1] was determined as 514. For the same molecule, the inhibition in assay [1] was -2.1% (inactive); in assay [3] it was -68.2% (inactive); in assay [7], -0.637% (inactive); in assay [8] it was -5.53% (inactive). Further, the inhibition of aggregation in assay [2] is -17.8% (inactive). The nuclei count in assay [2] worked out at 116%; in assay [3], 150%. Also, the fluorescence slope in assay [4] was -0.57 (inactive). Moreover, in assay [5], the NADPH fluorescence slope is -2.5e-05 (inactive). Further, the slope in assay [6] is 0.00554 (inactive).

In the case of `N#Cc1ccccc1NC(=O)CSc1nnc(-c2ccccc2)n1-c1ccccc1`, in assay [1], the cell count was 556. In addition, the inhibition in assay [1] was -25.3% (inactive); in assay [3] it was -1.6% (inactive); in assay [7] it was 1.9% (inactive); in assay [8], 24.8% (inactive). Further, the inhibition of aggregation in assay [2] was -20.9% (inactive). For the same molecule, the results for the nuclei count in assay [2] and in assay [3] were 99.9% and 83.7%, respectively. For the same molecule, in assay [4], the fluorescence slope was -0.603 (inactive). For the same molecule, the NADPH fluorescence slope in assay [5] is -1.9e-05 (inactive). In addition, in assay [6], the slope was 0.00673 (inactive).

`N#CCCN1CCN(S(=O)(=O)c2ccc(S(=O)(=O)NC3CCCC3)cc2)CC1`: in assay [1], the cell count stood at 689. In addition, the inhibition is -10% (inactive) in assay [1], -2.1% (inactive) in assay [3], -1.55% (inactive) in assay [7] and 28.4% (inactive) in assay [8]. Moreover, the inhibition of aggregation in assay [2] was -6.8% (inactive). Further, the nuclei count in assay [2] and in assay [3] was 126% throughout. The fluorescence slope in assay [4] is -0.624 (inactive). Besides, the NADPH fluorescence slope in assay [5] was -3.6e-05 (inactive). In addition, the slope in assay [6] is 0.00706 (inactive).

With `CN(C1CCCCC1)S(=O)(=O)c1ccc(S(=O)(=O)N2CCN(CCC#N)CC2)cc1`, the cell count in assay [1] turned out to be 698. In addition, the inhibition is 0% (inactive) in assay [1], -53.2% (inactive) in assay [3], 3.23% (inactive) in assay [7] and 15.8% (inactive) in assay [8]. Further, the inhibition of aggregation in assay [2] is 28.2% (inactive). The figures for the nuclei count in assay [2] and in assay [3] were 124% and 107%, respectively. Besides, the fluorescence slope in assay [4] is -0.527 (inactive). Moreover, the NADPH fluorescence slope in assay [5] was -3.3e-06 (inactive). For the same molecule, the slope in assay [6] is 0.00618 (inactive).

As to `Cn1c(C(=O)N2CCCC(C(=O)NCCCc3ccccc3)C2)cc2sccc21` (stereo not drawn), the cell count in assay [1] was determined as 550. Besides, the inhibition was -16.1% (inactive) in assay [1], -32.8% (inactive) in assay [3], 0.49% (inactive) in assay [7] and -2.49% (inactive) in assay [8]. Also, in assay [2], the inhibition of aggregation was 6.7% (inactive). Besides, the nuclei count in assay [2] turned out to be 139%; in assay [3] it was 103%. In addition, the fluorescence slope in assay [4] is -0.256 (inactive). Also, the NADPH fluorescence slope in assay [5] was 6.7e-06 (inactive). Moreover, in assay [6], the slope was 0.00472 (inactive).

On to `CCCCC(=O)NCCc1cc2c(C)ccc(C)c2[nH]c1=O`, for which, in assay [1], the cell count turned out to be 699. In addition, the inhibition in assay [1] was -1% (inactive); in assay [3], -13.4% (inactive); in assay [7], 10.6% (inactive); in assay [8], 22.7% (inactive). Further, the inhibition of aggregation in assay [2] was -22.4% (inactive). Further, the nuclei count in assay [2] was 105%; in assay [3] it was 102%. The fluorescence slope in assay [4] is -0.552 (inactive). Besides, in assay [5], the NADPH fluorescence slope is -3.7e-05 (inactive). Also, the slope in assay [6] was 0.00563 (inactive).

In the case of `CC(C)(C)Nc1nc(NC(C)(C)C)nc(-n2ccnc2)n1`, the cell count in assay [1] worked out at 194. Further, the inhibition was -0.8% (inactive) in assay [1], 2.8% (inactive) in assay [3], 14.6% (inactive) in assay [7] and 29% (inactive) in assay [8]. Moreover, the inhibition of aggregation in assay [2] is -0.1% (inactive). The nuclei count was determined as 81.5% in assay [2] and 91.6% in assay [3]. Further, in assay [4], the fluorescence slope was -0.443 (inactive). Besides, in assay [5], the NADPH fluorescence slope is 1.8e-05 (inactive). For the same molecule, the slope in assay [6] is 0.00537 (inactive).

On to `CC(C)(CSc1nncn1N)NS(=O)(=O)c1ccc(Cl)cc1`, for which, in assay [1], the cell count is 690. Besides, the inhibition is -4.4% (inactive) in assay [1], -17.3% (inactive) in assay [3], -0.22% (inactive) in assay [7] and 4% (inactive) in assay [8]. Also, in assay [2], the inhibition of aggregation was 11.7% (inactive). The nuclei count in assay [2] stood at 58.2%; in assay [3], 108%. For the same molecule, the fluorescence slope in assay [4] was -0.447 (inactive). For the same molecule, in assay [5], the NADPH fluorescence slope was -4.4e-05 (inactive). The slope in assay [6] was 0.00436 (inactive).
